A short description of assay [1]: resazurin metabolic signal in HepG2 cells – cell-based, resazurin fluorescence, 24 h, PK04 Diversity Set, profiling panel (AID 1172). Further: test concentration not given here. The conditions noted are these: HepG2 viability, higher = more signal. A general note: The colour change of resazurin is a common sign of viable cells or microbes.
A short description of assay [2]: budding yeast growth changes without added modifier – OD600, strain BY4716, 24 h, basal condition, primary screen (AID 1173). The conditions noted are these: S. cerevisiae BY4716 growth, OD600, 24 h; higher = more signal, called active from +8 up or from −8 down.
Assay [3] is described as follows: viability profiling in MM1S myeloma cells – cell-based, resazurin fluorescence, basal, 24 h, PK04 Diversity Set, profiling panel (AID 1174).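 Further: MM1S multiple myeloma cell line; test concentration not given here.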 The conditions noted are these: higher = more signal, called active from +8 up or from −8 down.
Assay [4] concerns the target Dihydroorotate dehydrogenase (quinone), mitochondrial (Plasmodium falciparum (isolate 3D7)) (UniProt Q08210). The experiment in a line: inhibition of P. falciparum DHODH – biochemical, C-terminal His tag, absorbance 600 nm, primary screen (AID 1175).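 Further: recombinant parasite enzyme with a five histidine tag at its C terminus; test concentration not given here.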 The conditions noted are these: PfDHODH enzyme, DCIP absorbance 600 nm; higher = more signal, called active from +8 up or from −8 down.

Assay [5] in a line: inhibition of PAO1 biofilm formation – strain PAO1, LB-PBS medium, absorbance 600 nm, primary screen (AID 1176). Further: test concentration not given here. The conditions noted are these: P. aeruginosa PAO1 growth/biofilm, A600, 12 h; higher = more signal.
A short description of assay [6]: growth modulation of vineyard yeast isolate – strain RM11-1a, OD600, basal, 24 h, primary screen (AID 1177).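 Further: cultures grown under basal conditions with no added stressor; test concentration not given here.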 The conditions noted are these: S. cerevisiae RM11-1a growth, OD600, 24 h; higher = more signal, called active from +8 up or from −8 down.
The nature of assay [7]: growth of efflux-deficient E. coli DRC39 – strain DRC39, OD650, 24 h, E. coli filamentation inducers, primary screen (AID 1178).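 Further: growth measured as culture turbidity by optical density at 650 nm; test concentration not given here.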 As to conditions: E. coli DRC39 acrAB, higher = more signal, called active from +8 up or from −8 down.
Assay [8] can be described thus: growth of efflux-deficient E. coli DRC39 – strain DRC39, OD650, 48 h, E. coli filamentation inducers, primary screen (AID 1179).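 Further: screen aims at cell division blockers that make cells filament.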 The conditions noted are these: E. coli DRC39 delta-acrAB growth, higher = more signal, called active from +8 up or from −8 down.
Assay [9] can be described thus: viability profiling in RPMI8226 myeloma cells – cell-based, resazurin fluorescence, basal, 24 h, PK04 Diversity Set, profiling panel (AID 1180).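 Further: RPMI8826 multiple myeloma cell line at 5000 cells per well; test concentration not given here.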 The conditions noted are these: higher = more signal.
For assay [10], the target named is E3 ubiquitin-protein ligase XIAP (Homo sapiens) (UniProt P98170). Nature of the assay: small molecules binding XIAP protein – biophysical, small-molecule microarray, fluorescence 635 nm, primary screen (AID 1181).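 Further: score merges 667 nm emission and signal to noise over triplicate slides.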 As to conditions: higher = more signal.

The source made the active and inactive calls. Unless noted, how the calls were made is not given here.

E3 ubiquitin-protein ligase XIAP (Homo sapiens), sequence (P98170 whole entry, looked up): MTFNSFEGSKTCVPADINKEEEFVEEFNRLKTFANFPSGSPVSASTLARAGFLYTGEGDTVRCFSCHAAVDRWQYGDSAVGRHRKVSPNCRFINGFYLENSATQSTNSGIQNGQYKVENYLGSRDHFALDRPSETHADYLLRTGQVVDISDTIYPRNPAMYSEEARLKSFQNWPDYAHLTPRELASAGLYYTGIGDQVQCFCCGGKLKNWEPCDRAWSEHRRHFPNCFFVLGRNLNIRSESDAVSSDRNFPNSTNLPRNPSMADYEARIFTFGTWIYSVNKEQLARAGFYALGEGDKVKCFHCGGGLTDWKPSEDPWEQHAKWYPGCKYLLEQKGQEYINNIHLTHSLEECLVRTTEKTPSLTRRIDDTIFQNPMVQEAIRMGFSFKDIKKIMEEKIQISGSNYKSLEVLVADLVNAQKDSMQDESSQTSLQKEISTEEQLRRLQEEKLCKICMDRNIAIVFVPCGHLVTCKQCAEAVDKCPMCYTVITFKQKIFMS
Dihydroorotate dehydrogenase (quinone), mitochondrial (Plasmodium falciparum (isolate 3D7)), sequence (Q08210 whole entry, looked up): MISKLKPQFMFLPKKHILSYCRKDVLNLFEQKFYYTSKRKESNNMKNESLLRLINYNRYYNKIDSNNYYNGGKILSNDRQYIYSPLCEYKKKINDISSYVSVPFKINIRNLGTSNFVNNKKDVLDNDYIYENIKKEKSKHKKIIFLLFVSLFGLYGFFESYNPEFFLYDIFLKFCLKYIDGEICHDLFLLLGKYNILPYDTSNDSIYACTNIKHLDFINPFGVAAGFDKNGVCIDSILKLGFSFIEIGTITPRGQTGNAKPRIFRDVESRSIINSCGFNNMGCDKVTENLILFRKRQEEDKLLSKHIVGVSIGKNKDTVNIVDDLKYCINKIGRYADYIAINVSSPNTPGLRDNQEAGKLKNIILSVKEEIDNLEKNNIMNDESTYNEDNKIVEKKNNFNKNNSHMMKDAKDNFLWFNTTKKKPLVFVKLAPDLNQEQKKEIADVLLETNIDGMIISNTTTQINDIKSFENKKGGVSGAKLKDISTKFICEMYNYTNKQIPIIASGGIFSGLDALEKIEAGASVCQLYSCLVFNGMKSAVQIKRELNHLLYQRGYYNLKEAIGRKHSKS

Turning to `O=C1OCCC/C=C\[C@H]2OC34C=CCN(Cc5ccccc5)C(=O)[C@H]3N(CCO)C(=O)[C@@H]4C12` (stereo not given in full), the z-score is -0.122 in assay [1]; -0.662 (inactive) in assay [2]; 0.99 (inactive) in assay [3]; -0.152 (inactive) in assay [5]; -0.23 (inactive) in assay [6]; 1.68 (inactive) in assay [7]. In addition, the z-score in assay [8] was 1.89 (inactive); in assay [9] it was 0.936. Also, the composite z-score in assay [4] is -0.0771 (inactive); in [10], 0.0015.

Take `COc1ccc([Si](C)(C)[C@@H]2[C@@H](CC(=O)N3Cc4ccccc4C[C@H]3CO)O[C@]3(C(=O)N(Cc4ccc(I)cc4)c4ccccc43)[C@H]2C)cc1`: the z-score in assay [1] was 0.454; in [2], -0.0671 (inactive); in assay [3], -1 (inactive); in assay [5] it was 0.662 (inactive); in assay [6] it was 2.33 (inactive); in assay [7], 0.101 (inactive). In addition, the figures for the z-score in assay [8] and in assay [9] were -0.092 (inactive) and -0.336, respectively. Moreover, the values for the composite z-score in assay [4] and in assay [10] were 0.312 (inactive) and 0.262, respectively.

As to `COc1ccc([Si](C)(C)[C@H]2[C@H](CC(=O)N(CCO)Cc3ccccc3)O[C@@]3(C(=O)N(c4ccccc4)c4ccccc43)[C@@H]2C)cc1`, the z-score is -4.7 in [1]; 0.148 (inactive) in assay [2]; -8.42 (active) in [3]; 0.838 (inactive) in [5]; 0.29 (inactive) in [6]; 0.997 (inactive) in assay [7]. The z-score was -0.0322 (inactive) in [8] and -6.25 in [9]. Besides, the values for the composite z-score in [4] and in assay [10] were 0.531 (inactive) and 0.226, respectively.

Consider `COc1ccc([Si](C)(C)[C@@H]2[C@@H](CC(=O)N(CCO)Cc3ccccc3)O[C@]3(C(=O)N(Cc4cccc(I)c4)c4ccccc43)[C@H]2C)cc1`, for which the z-score in [1] was -2.2; in [2] it was -0.142 (inactive); in [3], -3.25 (inactive); in assay [5], 1.51 (inactive); in [6] it was 2.64 (inactive); in assay [7] it was -0.335 (inactive). For the same molecule, the z-score in assay [8] is -0.795 (inactive); in assay [9] it was -2.96. The values for the composite z-score in assay [4] and in assay [10] were 0.704 (inactive) and 0.236, respectively.

For the molecule `CC(C)Cc1ccc(CN2CC[C@@H](NC(=O)c3ccccc3)C2)cc1`, the z-score in assay [1] is -0.375; in assay [2], -7.1 (inactive); in [3], -0.18 (inactive); in assay [5], -0.0248 (inactive); in assay [6] it was 2.05 (inactive); in [7] it was 0.295 (inactive). Besides, the values for the z-score in assay [8] and in [9] were 0.118 (inactive) and -0.193, respectively. The composite z-score is 0.228 (inactive) in assay [4] and -0.135 in assay [10].

For `Cc1ccc(S[C@]2(C(=O)NCc3ccccc3)CC(=O)N(Cc3ccccc3C(F)(F)F)[C@@H]2c2ccc(CO)cc2I)cc1`, the z-score in [1] was 0.213; in assay [2], -5.1 (inactive); in [3], -2.36 (inactive); in assay [5], -0.239 (inactive); in assay [6] it was -1.54 (inactive); in [7], 0.506 (inactive). Besides, the z-score was -0.0277 (inactive) in [8] and -1.28 in [9]. The composite z-score in [4] is -1.44 (inactive); in [10] it was -0.135.

On to `C=C(CC1([C@@H](NP(=O)(c2ccccc2)c2ccccc2)[C@H]2C[C@@H]2CCCC)CC1)c1cccc(OC)c1`, for which the z-score is 2.56 in assay [1]; 2.17 (inactive) in [2]; 1.08 (inactive) in assay [3]; 0.0944 (inactive) in assay [5]; 1.61 (inactive) in assay [6]; -0.283 (inactive) in [7]. For the same molecule, the z-score in [8] is -0.216 (inactive); in assay [9], 3.23. In addition, the composite z-score in assay [4] was -0.0873 (inactive); in [10], 0.219.

Consider `COc1cc(CO)cc(I)c1O[C@H]1C=C(C(=O)NCCO)C[C@@H](N(CCN2CCOCC2)C(=O)C2CCCO2)[C@@H]1O` (stereo not given in full), for which the z-score in assay [1] is 0.687; in assay [2], -0.371 (inactive); in assay [3] it was -0.202 (inactive); in [5] it was -0.365 (inactive); in assay [6] it was 0.772 (inactive); in [7], 2.09 (inactive). In addition, the z-score in assay [8] is 1.21 (inactive); in [9], 0.716. Also, the composite z-score in assay [4] was 0.826 (inactive); in assay [10], -0.117.

Turning to `[N-]=[N+]=NCc1ccccc1[C@H]1OC(c2ccc(OCCCO)cc2)=N[C@@]1(Cc1ccccc1N=[N+]=[N-])C(=O)O`, the z-score in [1] is 0.539; in assay [2], -4.15 (inactive); in [3] it was 0.119 (inactive); in assay [5], 0.535 (inactive); in assay [6], -0.123 (inactive); in assay [7], -0.539 (inactive). Besides, the z-score in assay [8] is -0.779 (inactive); in [9] it was -0.0412. The results for the composite z-score in assay [4] and in [10] were -0.862 (inactive) and 0.166, respectively.

These data come from PubChem BioAssay.
